This is part of a sample that, as a whole, favours compounds with a hit. Of some 83,000 tested, about 20% had one in any assay.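 48-hour exposure, single concentration, 96-well plates; percent growth endpoint where 0 means no net growth. Active: below 10.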 Calls of active or inactive are those of the source.
What follows are compounds tested on KM12 colon (assay: NCI-60 one-dose screen, 48 h (100 = growth as untreated, 0 = no growth, -100 = all killed)). Settings: 10 µM unless noted.
For `COC(=O)N[C@H]1CCc2c(Br)c(OC)c(OC)c(OC)c2-c2ccc(SC)c(=O)cc21`, the growth was -4.65% (active). In the case of `O=C(N/N=C/c1ccc(N(CCCl)CCCl)cc1)c1cccc2ccccc12`, the growth is reported as 67.4% (inactive). With `O=[N+]([O-])c1c(Br)sc(Br)c1[N+](=O)[O-]` the growth was 64.1% (inactive). `COC(=O)C12CC(NC(=O)c3csc([C@@H](C[C@H](C(C)C)N(C)C(=O)[C@@H](NC(=O)[C@H]4CCCCN4C)C(C)C)OC(C)=O)n3)(C1)C2` was tested, and the growth was 11.1% (inactive). With `CC(=O)OC1CCC2(C)C(CCC3C2CC(=O)C2(C)C3CC(Sc3ccc(N(CCCl)CCCl)cc3)C2C(C)=O)C1` (stereo not given) the growth was 32.6% (inactive). In the case of `Oc1c(CCl)cc(Cl)cc1CCl`, the growth is reported as 105% (inactive). In the case of `COc1ccc(O)c(CNC(=O)CN2CCCC2=O)c1`, the growth is reported as 101% (inactive). For `Cc1cc(N(CCCl)CCCl)ccc1/C=N\NC(=O)c1ccncc1`, the growth was 95.6% (inactive). For `Cc1ccc(C(=O)NCCCOc2ccc(N3C(N)=NC(N)=NC3(C)C)cc2Cl)cc1S(=O)(=O)F`, the growth was 74.4% (inactive). For `Cn1cc(C=O)c2nccnc21`, the growth was 119% (inactive). In the case of `CC(=O)O[C@@H]1CC[C@]2(C)[C@H]3CC[C@]4(C)C(=O)CC[C@H]4[C@@H]3C[C@@H]3SC(N)=N[C@@]32C1`, the growth is reported as 33.1% (inactive). For `OCCNC(Cc1ccccc1)c1ccc2c(c1)OCO2` (stereo not given), the growth was 101% (inactive). With `Nc1ccc2c(c1)Cc1cc(Br)ccc1-2` the growth was 105% (inactive). In the case of `CN(CCCCN(C)CCOS(C)(=O)=O)CCOS(C)(=O)=O`, the growth is reported as 95.1% (inactive). In the case of `CCn1cnc2c(Nc3cccc(Cl)c3)nc(N[C@@H]3CCCC[C@@H]3N)nc21`, the growth is reported as -2.18% (active).

— PubChem BioAssay (NCI)
